From the supplement of paper PMC7156485
± gives the standard deviation of the averaged measurements.

Key:
Conditions in all cases: concentration: 10 µM; 24 h
HCC1569 [1] = test: cell number relative to DMSO (% of DMSO); higher = more cells (less growth inhibition / toxicity)
Procedure, shortened: (§1)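 Six fields per well were imaged at ×10 after the cells were fixed in 3.7% formaldehyde and stained with a rabbit anti-H1.0 antibody, an AlexaFluor 647 secondary and DAPI. The HCC1569 and TDF cells had been plated at 800 per well in 384-well plates (RPMI, 10% FBS) and treated in triplicate with compounds at 10 µM for 24 h at 37 °C. The values are the median of replicates of H1.0 nuclear intensity or cell number, as percent of the plate control. Smoothing for positional effects was applied to HCC1569 data.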

TDF [2] = test: as above
Procedure, shortened: as §1

TDF [3] = test: H1.0 immunofluorescence intensity relative to DMSO (% of DMSO); higher = stronger H1.0 induction, active = 120 or more
Procedure, shortened: as §1

HCC1569 [4] = test: H1.0 immunofluorescence intensity relative to DMSO (% of DMSO); higher = stronger H1.0 induction, active = 140 or more
Procedure, shortened: as §1
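Throughout, for H1.0 immunofluorescence intensity relative to DMSO: TDF is a line of transformed human dermal fibroblasts of mesenchymal origin.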
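Throughout, for cell number relative to DMSO: TDF denotes transformed human dermal fibroblasts of mesenchymal origin.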

Row | SMILES | cell number (HCC1569 [1]) | cell number (TDF [2]) | H1.0 immunofluorescence intensity (TDF [3]) | H1.0 immunofluorescence intensity (HCC1569 [4])
1 | CCC=CCC=CCC=CCC=CC=CC(O)CCCC(=O)O (racemic) | 106 | 94.7 | 103 (inactive) | 99 (inactive)
2 | Nc1nc(N)c2nc(CNc3ccc(C(=O)NC(CCC(=O)O)C(=O)O)cc3)cnc2n1 (stereo not given) [Aminopterin] | 80.8 | 87.6 | 87.8 (inactive) | 75.9 (inactive)
3 | CCCCCCCCC#CCC#CCC#CCCCC(=O)O [5,8,11-Eicosatriynoic acid] | 97.5 ± 3.3 | 97.3 ± 8 | 107 (inactive) | 98.5 (inactive)
4 | CS(=O)(=O)O.Cc1c(O)cccc1C(=O)NC(CSc1ccccc1)C(O)CN1CC2CCCCC2CC1C(=O)NC(C)(C)C (stereo not given) [Nelfinavir mesylate] | 102 | 112 | 90.6 (inactive) | 116 (inactive)
5 | Cc1cccc(C#Cc2ccccc2)n1.Cl [6-Methyl-2-(phenylethynyl)pyridine hydrochloride] | 99.9 | 105 | 91.5 (inactive) | 96.7 (inactive)
6 | COc1ccc(CC2c3cc(OC)c(OC)cc3CC[N+]2(C)C)cc1OC.[I-] (stereo not given) [Laudanosine methiodide] | 101 | 112 | 91.3 (inactive) | 93.6 (inactive)
7 | CS(=O)(=O)c1ccc(-c2cc(Br)sc2-c2ccc(F)cc2)cc1 | 99.9 | 100 | 96.8 (inactive) | 95.6 (inactive)
8 | COc1c(N2CC3CCCNC3C2)c(F)cc2c(=O)c(C(=O)O)cn(C3CC3)c12.Cl (stereo not given) [Moxifloxacin.HCl] | 101 | 122 | 96.7 (inactive) | 97.9 (inactive)
9 | COc1cc(C2Oc3cc(C4Oc5cc(O)cc(O)c5C(=O)C4O)ccc3OC2CO)ccc1O (stereo not given) [Silymarin] | 102 | 93.6 | 95.5 (inactive) | 88.3 (inactive)
10 | N#CC(=C(N)Sc1ccc(N)cc1)c1ccccc1C(F)(F)F | 102 | 115 | 90.6 (inactive) | 126 (inactive)
11 | CCC=CCC=CCC=CCC=CCC=CCC=CCCC(=O)OC(COCCCCCCCCCCCCCCCC)COP(=O)([O-])OCC[N+](C)(C)C (stereo not given) | 105 | 100 | 95.7 (inactive) | 101 (inactive)
12 | COc1cc(OC)c(C=C2C(=O)Nc3ccccc32)c(OC)c1 | 63.1 | 11.2 | 145 (active) | 184 (active)
13 | CC1CCc2c(N3CCC(O)CC3)c(F)cc3c(=O)c(C(=O)O)cn1c23 (stereo not given) [Nadifloxacin] | 107 | 89.2 | 98.7 (inactive) | 101 (inactive)
14 | CC1(C)CC=C(c2ccccc2)c2cc(/C=C/c3ccc(C(=O)O)cc3)ccc21 | 99.1 | 91.6 | 101 (inactive) | 111 (inactive)
15 | CC(C)CC(NC(=O)C(O)C(N)Cc1ccccc1)C(=O)O.Cl (stereo not given) [Bestatin hydrochloride] | 101 | 104 | 96.3 (inactive) | 99.6 (inactive)
16 | O=C1c2ccc(O)cc2OC(c2cc(O)c(O)c(O)c2)C1O (stereo not given) [Dihydrorobinetine] | 102 | 106 | 95.3 (inactive) | 95.3 (inactive)
17 | COc1cc(OC)cc(-c2cc3cnc(N)nc3nc2NC(=O)NC(C)(C)C)c1 | 84.2 | 90.4 | 101 (inactive) | 139 (inactive)
18 | O=C(NNC(=O)c1ccc(CNS(=O)(=O)c2ccc(F)c(Cl)c2)cc1)c1ccccc1 | 103 | 113 | 95.9 (inactive) | 105 (inactive)
19 | CC(=O)NC(CSCC=C(C)CCC=C(C)C)C(=O)O (stereo not given) | 101 | 101 | 93 (inactive) | 103 (inactive)
20 | NC(=O)c1cccc(-c2cccc(OC(=O)NC3CCCCC3)c2)c1 | 97.3 | 97.5 | 105 (inactive) | 124 (inactive)
21 | NC(CCCP(=O)(O)O)C(=O)O (racemic) | 103 | 105 | 94 (inactive) | 93.7 (inactive)
22 | COC(=O)C(C)(N)Cc1ccc(O)cc1.Cl (racemic) [alpha-Methyl-DL-tyrosine methyl ester hydrochloride] | 101 | 103 | 93 (inactive) | 94.3 (inactive)
23 | NCCC(O)(P(=O)([O-])O)P(=O)([O-])O.O.O.O.O.O.[Na+].[Na+] [Pamidronate.2Na.5H2O] | 101 | 96.8 | 95 (inactive) | 107 (inactive)

Row | SMILES | cell number (HCC1569 [1]) | cell number (TDF [2]) | H1.0 immunofluorescence intensity (TDF [3]) | H1.0 immunofluorescence intensity (HCC1569 [4])
24 | CN1C(C(=O)Nc2ccccn2)=C(O)c2ccccc2S1(=O)=O [Piroxicam] | 102 ± 2.1 | 107 ± 3.5 | 96.9 (inactive) | 98.2 (inactive)
25 | Cl.N=c1ccn2c(n1)OC1C(O)C(CO)OC12 (stereo not given) [Ancitabine hydrochloride] | 73.5 | 50.3 | 109 (inactive) | 92 (inactive)
26 | CCCCCCCCC=CCCCCCCCC(=O)OCC(O)COP(=O)(O)O (stereo not given) [Lysophosphatidic acid] | 101 | 104 | 96.9 (inactive) | 105 (inactive)
27 | CCOc1nc2cccc(C(=O)O)c2n1Cc1ccc(-c2ccccc2-c2nc(=O)o[nH]2)cc1 | 79.7 | 101 | 103 (inactive) | 137 (inactive)
28 | COc1ccc(S(=O)(=O)Nc2cc(Cl)cc(Cl)c2OC)cc1N1CCNCC1.Cl | 100 | 100 | 93.4 (inactive) | 99.9 (inactive)
29 | CC(=O)Oc1ccccc1C(=O)O [Acetylsalicylic acid] | 101 | 98.8 | 89.6 (inactive) | 88.3 (inactive)
30 | O=C1NC(=O)C(=Cc2cccc(C(F)(F)F)c2)S1 [PIM1/2 Kinase Inhibitor V] | 102 | 103 | 102 (inactive) | 108 (inactive)
31 | CC(=O)O.O=C(NCC1CCCCN1)c1cc(OCC(F)(F)F)ccc1OCC(F)(F)F (stereo not given) [Flecainide acetate] | 102 ± 3.6 | 101 ± 1.2 | 91.5 (inactive) | 107 (inactive)
32 | C#C[C@@]1(OC(C)=O)CC[C@H]2[C@@H]3CCC4=CC(=O)CC[C@@H]4[C@H]3CC[C@@]21C [(17beta)-17-ethynyl-3-oxoestr-4-en-17-yl acetate] | 90.4 | 96.8 | 95.5 (inactive) | 121 (inactive)
33 | O=c1c(-c2ccc(O)cc2)coc2cc(O)cc(O)c12 | 97.6 | 100 | 96.6 (inactive) | 104 (inactive)
34 | CCCCCCCCCCCCCCCCCC(=O)O [Octadecanoic acid] | 102 | 101 | 104 (inactive) | 95.3 (inactive)
35 | CCCC1=C(c2ccc(O)cc2)N(c2ccc(O)cc2)NC1=C1C=CC(=O)C=C1 [1,3,5-tris(4-hydroxyphenyl)-4-propyl-1H-pyrazole] | 98.3 | 107 | 92.5 (inactive) | 99.1 (inactive)
36 | COc1cc(C(O)C(=O)O)ccc1O (stereo not given) [hydroxy(4-hydroxy-3-methoxyphenyl)acetic acid] | 99.7 | 99.1 | 94.8 (inactive) | 99.4 (inactive)
37 | COc1cc(=O)n(C)c2c(OCC(O)C(C)(C)O)cccc12 (stereo not given) [Foliosidine] | 103 | 112 | 93.5 (inactive) | 93.7 (inactive)
38 | c1ccc(CNc2nc(NCc3ccccc3)c3ccccc3n2)cc1 [N~2~,N~4~-dibenzyl-2,4-quinazolinediamine] | 33.7 | 39 | 156 (active) | 88.7 (inactive)
39 | CCCCCCCCCCOCCC(=O)O [4-Oxatetradecanoic acid] | 102 | 110 | 95.6 (inactive) | 103 (inactive)
40 | CNc1cc(NS(=O)(=O)c2ccc(N)cc2)nc(NC)n1.Cl.Cl [Ro 04-6790 dihydrochoride] | 107 | 108 | 98.7 (inactive) | 84.4 (inactive)
41 | CSc1ccc(/C=C2/C(C)=C(CC(=O)O)c3cc(F)ccc32)cc1 | 103 | 105 | 99.8 (inactive) | 102 (inactive)
42 | CCCCCC(=O)C=CC=CCC=CCC=CCCCC(=O)O [15-Ketoeicosatetraenoic acid] | 99.5 | 102 | 94 (inactive) | 86.9 (inactive)
43 | CC[C@@]1(O)C(=O)OCc2c1cc1n(c2=O)Cc2cc3c(CN(C)C)c(O)ccc3nc2-1 | 61.3 | 26.3 | 129 (active) | 142 (active)
44 | CCCCCCCCCCCCCC(=O)O [Tetradecanoic acid] | 99.4 | 104 | 97.8 (inactive) | 102 (inactive)
45 | CN1CCN(CC(=O)N2c3ccccc3C(=O)Nc3cccnc32)CC1.Cl.Cl [Pirenzepine dihydrochloride] | 107 | 121 | 97.4 (inactive) | 95.9 (inactive)
